The source of these data is PubChem BioAssay (NCI).

Some test systems named below: NCI-H23 lung; NCI-H226 lung; NCI-H322M lung; HOP-62 NSCLC; NCI-H460 lung; HOP-92 NSCLC; NCI-H522 lung; A549/ATCC NSCLC; 786-0 renal; COLO 205 colon.
Common to all, as to experiment: NCI-60 one-dose screen, 48 h (100 = growth as untreated, 0 = no growth, -100 = all killed)
Details in all cases: 10 µM unless noted

Each structure is given as a SMILES string. Values joined by “and” are separate entries in the source; they are usually repeats but may differ in a detail not shown here. Identical values can stand only once. The panel holds about 83,000 compounds, 20% with a hit somewhere; the sample as a whole holds those more often.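 Activity criterion: percent growth below 10, measured after cells in 96-well plates were exposed to a single compound concentration for 48 hours.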 Unmarked numbers belong to inactive results. Active and inactive are the calls of the source.

As to `CN(C)CCCNC(=S)Nc1ccc(/C=C/c2ccc(Cl)cc2)cc1`, the growth is -89.2% (active) in the assay with NCI-H23 lung; -20.2% (active) in the assay on NCI-H226 lung; -95% (active) in the assay with NCI-H322M lung; -50.8% (active) in the assay on HOP-62 NSCLC; -35.8% (active) in the assay with NCI-H460 lung; -53.3% (active) with HOP-92 NSCLC. Also, the growth in the assay on NCI-H522 lung is -51.9% (active); in the assay on A549/ATCC NSCLC it was -36% (active); in the assay on 786-0 renal, -37.4% (active); in the assay with COLO 205 colon, -58% (active).

For the compound `O=C(NNC(=S)NCCc1ccccc1)c1ccc(OCc2nc3ccc(Cl)cc3[nH]2)cc1`, the growth with NCI-H23 lung is 66.3%; with NCI-H226 lung, 97.7%; in the assay on NCI-H322M lung, 88.8%; in the assay with HOP-62 NSCLC, 97.4%; in the assay on NCI-H460 lung, 82.3%; in the assay on HOP-92 NSCLC, 144%. In addition, the growth is 78.7% with NCI-H522 lung, 73.8% with A549/ATCC NSCLC, 79.1% in the assay with 786-0 renal and 131% in the assay with COLO 205 colon.

Regarding `O=C(CSc1nnc(-c2ccc(-c3nc4ccc(Cl)cc4[nH]3)cc2)o1)Nc1ccc(Br)cc1`, the growth in the assay with NCI-H23 lung was -34.7% (active); in the assay with NCI-H226 lung, -46.9% (active); with NCI-H322M lung, 9.95% (active); in the assay with HOP-62 NSCLC, -31.1% (active); in the assay on NCI-H460 lung, -72.3% (active); in the assay on HOP-92 NSCLC, -7.8% (active). Moreover, the growth is -23.3% (active) in the assay on NCI-H522 lung, -38.9% (active) in the assay with A549/ATCC NSCLC, -44.1% (active) with 786-0 renal and 94.1% with COLO 205 colon.

As to `Fc1ccc(N2CC(Cn3c(C(F)(F)F)cc4c(Cl)ncnc43)C2)c(F)c1`, the growth is -76% (active) in the assay on NCI-H23 lung; 116% with NCI-H226 lung; 45.7% in the assay with NCI-H322M lung; 46.8% in the assay with HOP-62 NSCLC; -72.9% (active) with NCI-H460 lung; -7.85% (active) in the assay on HOP-92 NSCLC. Moreover, the growth in the assay with NCI-H522 lung is 9.73% (active); with A549/ATCC NSCLC, 108%; in the assay with 786-0 renal, 79.2%; in the assay with COLO 205 colon, 65%.

`COC(=O)c1cc(C(=O)C(C)(C)C)n2c3ccccc3c3ccccc3c12`: the growth in the assay with NCI-H23 lung is 92.4%; in the assay with NCI-H226 lung it was 100%; in the assay with NCI-H322M lung it was 102%; in the assay on HOP-62 NSCLC it was 132%; with NCI-H460 lung, 106%; in the assay on HOP-92 NSCLC, 63.2%. Further, the growth with NCI-H522 lung is 103%; with A549/ATCC NSCLC it was 115%; in the assay on 786-0 renal, 93%; in the assay with COLO 205 colon it was 112%.

For the compound `COc1c(F)ccc(C(=O)Nc2ccc3nc(NC(=O)C4CCCN(S(=O)(=O)c5ccc(C(C)(C)C)cc5)C4)sc3c2)c1F` (stereo not given), the growth is 66.6% in the assay on NCI-H23 lung; 64.1% in the assay with NCI-H226 lung; 80.3% with NCI-H322M lung; 88.9% with HOP-62 NSCLC; 57.3% in the assay on NCI-H460 lung; 6.58% (active) with HOP-92 NSCLC. Also, the growth is 66.7% in the assay on NCI-H522 lung, 64.1% in the assay on A549/ATCC NSCLC, 56% in the assay with 786-0 renal and 80.9% with COLO 205 colon.

`CC1=C(C(=O)Nc2ccccc2)C(c2cccc(Cl)c2Cl)n2c(nc3ccccc32)N1` (stereo not given): the growth in the assay with NCI-H23 lung was 61.3%; with NCI-H226 lung it was 70.5%; with NCI-H322M lung it was 60.3%; in the assay on HOP-62 NSCLC, 88.6%; in the assay on NCI-H460 lung, 25.7%; in the assay with HOP-92 NSCLC, 40.6%. The growth in the assay with NCI-H522 lung was 25.3%; in the assay on A549/ATCC NSCLC, 33.2%; with 786-0 renal it was 53.4%; in the assay with COLO 205 colon, 63.9%.

As to `N#CC1=C(c2ccco2)Nc2c(c(-c3ccccc3)nn2-c2ccccc2)C12C(=O)Nc1ccc(Cl)cc12` (stereo not given), the growth in the assay with NCI-H23 lung is 45.6%; in the assay on NCI-H226 lung it was -9.04% (active); in the assay on NCI-H322M lung, 50.7%; with HOP-62 NSCLC, -47.9% (active); in the assay with NCI-H460 lung it was 0.156% (active); with HOP-92 NSCLC, -0.851% (active). The growth in the assay on NCI-H522 lung is 0.0636% (active); with A549/ATCC NSCLC, -37.1% (active); in the assay on 786-0 renal it was -14.5% (active); in the assay with COLO 205 colon it was 79.6%.

Regarding `CN(C)c1ccc(/C=C/c2n(Cc3ccc4ccccc4c3)c3ccccc3[n+]2Cc2ccc3ccccc3c2)cc1`, the growth in the assay on NCI-H23 lung was -91.4% (active); with NCI-H226 lung, -65.2% (active); in the assay with NCI-H322M lung it was -90% (active); in the assay on HOP-62 NSCLC it was -63.3% (active); in the assay on NCI-H460 lung it was -75.9% (active); in the assay on HOP-92 NSCLC, -67.2% (active). Besides, the growth with NCI-H522 lung is -69.1% (active); in the assay on A549/ATCC NSCLC, -53.4% (active); with 786-0 renal it was -72% (active); with COLO 205 colon it was -41.7% (active).

On to `CC(=O)Nc1cccc(-n2c(COc3ccc(I)cc3)nc3ccccc32)c1`, for which the growth in the assay on NCI-H23 lung was 83.5% and 106%; in the assay on NCI-H226 lung it was 68.3% and 113%; in the assay with NCI-H322M lung, 102% and 107%; in the assay with HOP-62 NSCLC, 118% and 120%; with NCI-H460 lung it was 103% and 112%; with HOP-92 NSCLC, 79.9% and 116%. Moreover, the growth was 70.1% and 111% in the assay on NCI-H522 lung; 101% and 108% with A549/ATCC NSCLC; 101% and 109% with 786-0 renal; 96.9% and 128% in the assay with COLO 205 colon.

For the compound `COc1ccc(N=Nc2c(N)nn3c(-c4cc5cc(Br)ccc5oc4=O)ccnc23)cc1`, the growth in the assay with NCI-H23 lung was -4.72% (active); with NCI-H226 lung, -42.1% (active); in the assay on NCI-H322M lung, 30.1%; in the assay on HOP-62 NSCLC, 2.1% (active); with NCI-H460 lung, 3.1% (active); in the assay with HOP-92 NSCLC, -3.29% (active). Further, the growth is 0.558% (active) in the assay with NCI-H522 lung, 39.3% in the assay with A549/ATCC NSCLC, 5.11% (active) in the assay with 786-0 renal and 35.8% with COLO 205 colon.

Regarding `O=C(NN1C(=O)/C(=C/C=C/c2ccc([N+](=O)[O-])o2)SC1=S)c1ccc([N+](=O)[O-])cc1`, the growth was -88.4% (active) in the assay on NCI-H23 lung; -83.3% (active) in the assay with NCI-H226 lung; -100% (active) in the assay with NCI-H322M lung; -100% (active) in the assay on HOP-62 NSCLC; -48.9% (active) with NCI-H460 lung; -84.2% (active) in the assay on HOP-92 NSCLC. For the same compound, the growth in the assay on NCI-H522 lung was -88.7% (active); with A549/ATCC NSCLC, -93% (active); in the assay with 786-0 renal it was -80.1% (active); in the assay with COLO 205 colon, -94.1% (active).

With `COC(=O)CSC1=C(C)C(=O)C(OC)=C(OC)C1=O`, the growth in the assay with NCI-H23 lung is 94.3%; in the assay with NCI-H226 lung it was 93.1%; in the assay with NCI-H322M lung, 93.1%; in the assay on HOP-62 NSCLC it was 85.3%; in the assay on NCI-H460 lung, 96.8%; in the assay with HOP-92 NSCLC, 75.5%. Besides, the growth in the assay with NCI-H522 lung was 72.2%; in the assay on A549/ATCC NSCLC it was 90.4%; in the assay on 786-0 renal, 99.9%; in the assay on COLO 205 colon, 102%.
